Reference: the supplement of paper PMC11732987, “Enantioselective OTUD7B fragment discovery through chemoproteomics screening and high-throughput optimisation” (Communications Chemistry, 2025)

What was measured:
Assay in all cases: log2 ratio of Biotin-Ahx-Ub-VS probe labelling (fragment/DMSO); higher = less target engagement (more negative = stronger competition), active = hit call of the paper (q ≤ 0.05, log2 ratio ≤ -1)
Details in all cases: compound concentration: 200 uM; treatment time: 3 h
USP19 = target: T1, USP19 (UniProt O94966)
T1 sequence (whole entry): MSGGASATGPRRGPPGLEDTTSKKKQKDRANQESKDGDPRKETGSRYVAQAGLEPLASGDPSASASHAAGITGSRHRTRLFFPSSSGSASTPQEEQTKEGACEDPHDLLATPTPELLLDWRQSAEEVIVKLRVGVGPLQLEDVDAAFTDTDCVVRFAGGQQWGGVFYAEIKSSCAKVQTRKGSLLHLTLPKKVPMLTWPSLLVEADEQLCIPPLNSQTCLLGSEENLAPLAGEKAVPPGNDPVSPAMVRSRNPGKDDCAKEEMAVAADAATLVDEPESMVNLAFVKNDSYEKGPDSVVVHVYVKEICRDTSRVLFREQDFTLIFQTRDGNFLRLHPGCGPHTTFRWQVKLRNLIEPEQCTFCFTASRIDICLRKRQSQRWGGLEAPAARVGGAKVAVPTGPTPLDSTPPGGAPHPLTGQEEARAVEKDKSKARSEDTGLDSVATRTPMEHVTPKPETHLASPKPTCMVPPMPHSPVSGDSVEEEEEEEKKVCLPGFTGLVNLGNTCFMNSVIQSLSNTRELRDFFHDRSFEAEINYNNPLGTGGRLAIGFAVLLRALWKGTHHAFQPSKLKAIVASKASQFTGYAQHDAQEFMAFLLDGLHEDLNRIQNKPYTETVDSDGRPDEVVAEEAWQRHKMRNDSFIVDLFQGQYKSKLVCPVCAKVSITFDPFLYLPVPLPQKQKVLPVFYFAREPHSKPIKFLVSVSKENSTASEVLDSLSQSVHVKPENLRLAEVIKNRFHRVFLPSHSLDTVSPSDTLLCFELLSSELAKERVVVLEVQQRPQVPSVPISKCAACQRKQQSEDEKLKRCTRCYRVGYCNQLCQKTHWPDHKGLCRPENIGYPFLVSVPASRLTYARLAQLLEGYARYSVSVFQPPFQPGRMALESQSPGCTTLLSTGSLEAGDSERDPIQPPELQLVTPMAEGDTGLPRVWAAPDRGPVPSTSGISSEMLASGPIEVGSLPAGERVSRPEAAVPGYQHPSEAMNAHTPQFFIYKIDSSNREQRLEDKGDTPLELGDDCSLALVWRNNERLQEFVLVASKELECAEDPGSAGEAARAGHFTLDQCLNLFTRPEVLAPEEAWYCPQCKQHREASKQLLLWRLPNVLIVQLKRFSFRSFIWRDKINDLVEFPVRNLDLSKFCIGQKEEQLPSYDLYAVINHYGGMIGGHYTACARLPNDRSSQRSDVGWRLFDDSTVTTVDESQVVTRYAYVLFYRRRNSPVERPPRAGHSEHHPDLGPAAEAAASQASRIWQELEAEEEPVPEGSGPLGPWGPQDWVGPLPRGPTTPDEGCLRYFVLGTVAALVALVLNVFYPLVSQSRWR
Outline: (§1)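 Labelling with Biotin-Ahx-Ub-VS (0.5 µM final, 1 h) followed a 3 h triplicate treatment of HEK293T lysate (495 µg per sample, Tris/CHAPS/IGEPAL buffer with protease inhibitors) with fragment at 200 µM or vehicle. Labelled DUBs were NeutrAvidin-enriched, digested with LysC and trypsin, and run by diaPASEF LC-MS/MS. The values, average log2 fragment/vehicle ratios by unpaired t-test, come from global-median-normalised Spectronaut label-free quantities. Proteins with ≥2 unique peptides were used.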

USP22 = target: T2, USP22 (UniProt Q9UPT9)
T2 sequence (whole entry): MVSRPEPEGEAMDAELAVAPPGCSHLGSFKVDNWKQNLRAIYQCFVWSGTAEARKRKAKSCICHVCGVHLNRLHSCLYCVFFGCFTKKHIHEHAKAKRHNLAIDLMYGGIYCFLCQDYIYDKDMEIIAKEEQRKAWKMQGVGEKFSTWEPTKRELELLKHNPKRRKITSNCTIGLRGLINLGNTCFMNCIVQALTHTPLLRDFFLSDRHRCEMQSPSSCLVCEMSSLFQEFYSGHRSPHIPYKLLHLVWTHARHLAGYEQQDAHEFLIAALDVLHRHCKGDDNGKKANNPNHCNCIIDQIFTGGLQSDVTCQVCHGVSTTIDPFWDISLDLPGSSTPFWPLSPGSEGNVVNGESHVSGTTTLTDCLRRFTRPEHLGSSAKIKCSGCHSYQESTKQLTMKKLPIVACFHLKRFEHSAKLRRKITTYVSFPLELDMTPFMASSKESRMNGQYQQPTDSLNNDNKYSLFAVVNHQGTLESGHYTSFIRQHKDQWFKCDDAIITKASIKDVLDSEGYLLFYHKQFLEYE
Outline: as §1

USP24 = USP24 (UniProt Q9UPU5)
Outline: as §1

USP25 = target: T3, USP25 (UniProt Q9UHP3)
T3 sequence (whole entry): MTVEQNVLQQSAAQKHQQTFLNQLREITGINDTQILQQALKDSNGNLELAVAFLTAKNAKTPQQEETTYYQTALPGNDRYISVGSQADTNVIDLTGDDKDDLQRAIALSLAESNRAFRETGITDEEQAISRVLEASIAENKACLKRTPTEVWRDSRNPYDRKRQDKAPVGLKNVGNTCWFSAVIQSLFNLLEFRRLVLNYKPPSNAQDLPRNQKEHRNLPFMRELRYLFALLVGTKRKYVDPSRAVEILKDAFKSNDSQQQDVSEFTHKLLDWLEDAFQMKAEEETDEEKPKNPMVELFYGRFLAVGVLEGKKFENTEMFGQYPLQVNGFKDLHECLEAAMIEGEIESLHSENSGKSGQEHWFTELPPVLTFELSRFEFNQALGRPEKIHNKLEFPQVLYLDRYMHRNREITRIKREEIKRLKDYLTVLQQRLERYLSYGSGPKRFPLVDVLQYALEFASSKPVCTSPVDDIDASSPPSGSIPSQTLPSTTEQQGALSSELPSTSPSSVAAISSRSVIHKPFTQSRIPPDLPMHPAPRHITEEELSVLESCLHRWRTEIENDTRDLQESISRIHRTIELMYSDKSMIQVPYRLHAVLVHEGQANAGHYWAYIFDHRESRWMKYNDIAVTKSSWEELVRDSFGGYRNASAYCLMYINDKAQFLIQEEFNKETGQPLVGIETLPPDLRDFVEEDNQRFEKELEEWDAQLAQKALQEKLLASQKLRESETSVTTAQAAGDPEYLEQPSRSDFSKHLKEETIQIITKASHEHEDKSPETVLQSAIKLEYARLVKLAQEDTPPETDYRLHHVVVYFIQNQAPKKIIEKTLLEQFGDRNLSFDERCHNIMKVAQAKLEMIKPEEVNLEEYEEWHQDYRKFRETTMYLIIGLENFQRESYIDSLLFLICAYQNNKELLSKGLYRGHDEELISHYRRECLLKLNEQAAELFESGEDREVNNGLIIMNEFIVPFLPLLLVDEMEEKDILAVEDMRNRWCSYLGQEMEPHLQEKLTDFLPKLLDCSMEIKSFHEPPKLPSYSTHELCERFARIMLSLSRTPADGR
Outline: as §1

USP28 = target: T4, USP28 (UniProt Q96RU2)
T4 sequence (whole entry): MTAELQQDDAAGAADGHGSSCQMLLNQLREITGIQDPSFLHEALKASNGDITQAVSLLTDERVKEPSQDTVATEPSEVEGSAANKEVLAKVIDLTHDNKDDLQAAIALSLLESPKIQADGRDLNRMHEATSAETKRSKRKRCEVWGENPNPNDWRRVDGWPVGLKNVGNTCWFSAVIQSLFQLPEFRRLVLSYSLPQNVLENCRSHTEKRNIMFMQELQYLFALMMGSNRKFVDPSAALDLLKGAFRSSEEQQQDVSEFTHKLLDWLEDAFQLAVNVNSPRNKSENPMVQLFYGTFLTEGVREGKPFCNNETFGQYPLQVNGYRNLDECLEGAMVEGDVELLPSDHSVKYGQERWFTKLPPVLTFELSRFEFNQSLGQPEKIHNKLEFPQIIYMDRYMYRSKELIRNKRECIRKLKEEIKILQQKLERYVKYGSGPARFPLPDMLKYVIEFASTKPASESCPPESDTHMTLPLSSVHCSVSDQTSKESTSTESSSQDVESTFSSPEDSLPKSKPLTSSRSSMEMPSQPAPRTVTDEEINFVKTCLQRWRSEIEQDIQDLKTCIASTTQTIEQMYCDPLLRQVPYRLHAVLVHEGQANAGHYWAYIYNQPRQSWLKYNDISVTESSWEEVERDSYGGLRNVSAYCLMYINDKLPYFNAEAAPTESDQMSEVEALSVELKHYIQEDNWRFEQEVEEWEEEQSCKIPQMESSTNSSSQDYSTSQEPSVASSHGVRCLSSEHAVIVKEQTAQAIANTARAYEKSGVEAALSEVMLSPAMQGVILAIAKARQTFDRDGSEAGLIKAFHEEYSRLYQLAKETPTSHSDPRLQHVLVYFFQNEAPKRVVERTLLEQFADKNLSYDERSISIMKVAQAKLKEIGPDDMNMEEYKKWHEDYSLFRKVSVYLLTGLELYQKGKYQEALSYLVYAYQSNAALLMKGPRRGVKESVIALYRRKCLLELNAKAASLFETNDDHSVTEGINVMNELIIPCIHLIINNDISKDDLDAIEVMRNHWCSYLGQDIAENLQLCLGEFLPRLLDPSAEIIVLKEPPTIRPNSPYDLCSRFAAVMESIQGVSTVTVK
Outline: as §1

Measured: log2 ratio of Biotin-Ahx-Ub-VS probe labelling

USP24, sequence (Q9UPU5 whole entry): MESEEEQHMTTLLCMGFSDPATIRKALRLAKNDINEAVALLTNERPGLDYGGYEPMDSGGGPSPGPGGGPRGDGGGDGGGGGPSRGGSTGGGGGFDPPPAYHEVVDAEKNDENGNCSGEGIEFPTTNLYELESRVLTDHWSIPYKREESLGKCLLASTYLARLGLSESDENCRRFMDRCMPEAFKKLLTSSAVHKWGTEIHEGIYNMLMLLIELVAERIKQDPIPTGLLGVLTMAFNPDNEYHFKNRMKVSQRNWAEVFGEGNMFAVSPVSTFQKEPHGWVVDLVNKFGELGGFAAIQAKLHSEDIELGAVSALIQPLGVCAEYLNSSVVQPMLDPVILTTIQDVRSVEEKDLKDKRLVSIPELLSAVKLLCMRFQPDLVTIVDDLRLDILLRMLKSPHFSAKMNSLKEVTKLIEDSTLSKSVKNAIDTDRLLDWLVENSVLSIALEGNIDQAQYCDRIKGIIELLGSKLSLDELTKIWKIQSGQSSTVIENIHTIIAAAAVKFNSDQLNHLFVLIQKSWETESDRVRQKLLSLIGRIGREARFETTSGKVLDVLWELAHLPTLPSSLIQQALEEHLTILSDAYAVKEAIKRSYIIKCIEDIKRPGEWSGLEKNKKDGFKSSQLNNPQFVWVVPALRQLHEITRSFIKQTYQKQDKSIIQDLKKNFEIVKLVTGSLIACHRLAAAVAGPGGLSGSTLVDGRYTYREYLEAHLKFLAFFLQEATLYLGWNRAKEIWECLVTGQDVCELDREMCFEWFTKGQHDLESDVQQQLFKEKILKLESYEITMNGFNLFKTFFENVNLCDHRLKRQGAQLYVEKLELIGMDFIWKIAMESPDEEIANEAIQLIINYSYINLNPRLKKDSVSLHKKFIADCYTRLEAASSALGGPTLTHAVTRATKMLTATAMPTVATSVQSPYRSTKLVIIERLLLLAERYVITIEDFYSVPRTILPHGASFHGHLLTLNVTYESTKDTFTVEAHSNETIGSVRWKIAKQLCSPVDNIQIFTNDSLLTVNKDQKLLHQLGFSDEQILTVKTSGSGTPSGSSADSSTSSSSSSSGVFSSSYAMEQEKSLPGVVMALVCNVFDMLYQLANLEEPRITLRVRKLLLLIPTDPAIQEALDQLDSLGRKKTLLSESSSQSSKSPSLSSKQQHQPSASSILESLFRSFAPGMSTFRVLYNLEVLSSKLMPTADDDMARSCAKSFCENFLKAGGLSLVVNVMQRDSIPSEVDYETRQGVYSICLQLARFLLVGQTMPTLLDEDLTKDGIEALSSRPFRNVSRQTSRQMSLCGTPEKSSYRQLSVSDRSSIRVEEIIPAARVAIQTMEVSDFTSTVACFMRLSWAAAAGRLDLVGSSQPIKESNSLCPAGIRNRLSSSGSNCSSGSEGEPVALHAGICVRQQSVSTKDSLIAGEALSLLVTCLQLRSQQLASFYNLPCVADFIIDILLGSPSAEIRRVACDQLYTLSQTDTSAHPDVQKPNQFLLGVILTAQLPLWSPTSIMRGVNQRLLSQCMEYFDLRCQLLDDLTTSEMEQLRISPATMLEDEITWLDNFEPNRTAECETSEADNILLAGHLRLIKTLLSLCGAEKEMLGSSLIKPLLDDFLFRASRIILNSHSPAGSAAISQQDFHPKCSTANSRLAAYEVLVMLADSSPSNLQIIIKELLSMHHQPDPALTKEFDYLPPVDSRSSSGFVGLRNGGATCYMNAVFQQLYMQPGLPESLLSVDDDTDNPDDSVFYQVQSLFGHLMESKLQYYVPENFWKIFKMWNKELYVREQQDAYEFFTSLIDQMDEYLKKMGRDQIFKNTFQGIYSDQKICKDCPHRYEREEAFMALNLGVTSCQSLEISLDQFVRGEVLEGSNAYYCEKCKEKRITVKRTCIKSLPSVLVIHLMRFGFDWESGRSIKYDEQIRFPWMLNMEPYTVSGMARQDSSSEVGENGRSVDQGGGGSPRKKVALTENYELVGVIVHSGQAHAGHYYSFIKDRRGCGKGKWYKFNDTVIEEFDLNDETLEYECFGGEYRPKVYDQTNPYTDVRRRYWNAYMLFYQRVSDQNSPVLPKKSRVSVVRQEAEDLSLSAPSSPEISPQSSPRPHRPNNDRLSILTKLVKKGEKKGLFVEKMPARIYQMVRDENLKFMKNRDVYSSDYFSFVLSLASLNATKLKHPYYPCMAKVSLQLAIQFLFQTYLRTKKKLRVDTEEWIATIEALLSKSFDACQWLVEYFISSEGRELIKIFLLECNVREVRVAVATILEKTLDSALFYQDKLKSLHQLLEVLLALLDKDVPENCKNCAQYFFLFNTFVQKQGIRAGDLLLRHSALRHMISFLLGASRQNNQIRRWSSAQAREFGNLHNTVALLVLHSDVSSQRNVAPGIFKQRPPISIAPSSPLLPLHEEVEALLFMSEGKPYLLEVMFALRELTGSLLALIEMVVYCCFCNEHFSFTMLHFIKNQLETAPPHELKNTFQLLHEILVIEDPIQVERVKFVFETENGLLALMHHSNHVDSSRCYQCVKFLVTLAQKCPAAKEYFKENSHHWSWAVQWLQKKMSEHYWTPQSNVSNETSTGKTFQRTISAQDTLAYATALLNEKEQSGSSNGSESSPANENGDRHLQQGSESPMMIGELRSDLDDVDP

Cl.O=C(CCl)N1CCC(Cc2nccs2)C1 (stereo not given)
inactive: USP19 -0.32 | USP22 0.0323 | USP24 -0.414 | USP25 -0.365 | USP28 -0.389
